LmPK inhibitor – inhibitors of Leishmania mexicana pyruvate kinase. Q27686. purified LmPK, Kinase-Glo ATP luminescence, 1 h. Potency, µM (series often up to 57.5 µM), for the others: top-dose activity change, negative = inhibition, actives largely listed as inhibitors. 290,000 compounds, 0.37% hits; also: potency is read from the fitted curve at half-maximal effect; % is scaled to controls: 0 for no effect and ±100 for the full control effect
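Purified LmPK (0.1 nM) with 0.5 mM PEP and 0.1 mM ADP in imidazole buffer pH 7.2 with MgCl2/KCl, 1 h at room temperature. ATP formed was read by luciferase luminescence and normalized to no-enzyme and uninhibited controls.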
CHX counter – affects cycloheximide protein synthesis inhibition readout, counter-screen. 300,000 compounds, 12% hits. AID 2314. max response, %. cell reporter, cycloheximide protein synthesis inhibition counterscreen; in the data active = max response mostly above about 13%, no sharp cut-off; inactive = mostly below about 14%; also: read at 38.3 µM for the half of the compounds with a filed dose; 0% is about no effect
FBPA Giardia inh – Giardia lamblia aldolase inhibition | A8B2U2 | purified Giardia FBPA | Potency, µM (titrated, usually from 59.6 µM), for inactives: at the top dose activity, negative = inhibition, usual class: inhibitors | 290,000 compounds, 0.71% hits | AID 2451; also: potency is read from the fitted curve at half-maximal effect; % is scaled to controls: 0 for no effect and ±100 for the full control effect; nearly all actives have a fitted effect of over 55% in size
Target sequence (A8B2U2 whole entry, looked up): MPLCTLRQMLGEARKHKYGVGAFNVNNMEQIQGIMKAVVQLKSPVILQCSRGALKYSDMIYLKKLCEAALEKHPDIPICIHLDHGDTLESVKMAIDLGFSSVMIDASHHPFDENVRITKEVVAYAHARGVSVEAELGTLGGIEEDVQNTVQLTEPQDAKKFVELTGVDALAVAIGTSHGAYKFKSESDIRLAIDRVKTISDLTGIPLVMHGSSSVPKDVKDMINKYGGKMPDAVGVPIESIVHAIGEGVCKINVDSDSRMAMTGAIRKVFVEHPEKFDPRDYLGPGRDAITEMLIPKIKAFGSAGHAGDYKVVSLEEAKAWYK
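40 nM FBPA preincubated 10 min at RT with compound (up to 57.5 uM final), then substrate plus GAPDH/TPI/NAD/arsenate coupling and diaphorase/resazurin added. Fluorescence read after 20 min at RT, 525/598 nm.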
Sm TGR block – inhibitors of Schistosoma mansoni thioredoxin glutathione reductase; Q962Y6; purified TGR, DTNB reduction, TNB absorbance 405 nm; Potency, µM (doses to about 114 µM), inactives show top-dose activity change, negative = inhibition, hits mostly inhibitors; 360,000 compounds, 3% hits; AID 485364; also: potency is read from the fitted curve at half-maximal effect; % is scaled to controls: 0 for no effect and ±100 for the full control effect; nearly all actives have a fitted effect of over 60% in size
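TGR 20 nM + NADPH 100 uM (dispensed conc.), cpd preinc 15 min RT; start with NADPH (500 uM addition) then DTNB (15 mM addition). Kinetic TNB absorbance, 405 nm filter. Four-parameter Hill fit across titration.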
Shiga toxin inh – inhibitors of Shiga toxin in Vero cells. inhibition, % at 38.7 µM. AID 2315. 290,000 compounds, 9.2% hits. Vero cells, Shiga toxin protein synthesis inhibition reporter; in the data active = inhibition mostly above about 28%, no sharp cut-off; inactive = mostly below about 43%; also: 0% is about no effect
TbPYK inhibitor – blocks Trypanosoma brucei pyruvate kinase. Q57TT1. TbPYK enzyme, Kinase-Glo Plus ATP luminescence, 45 min. Potency, µM (top dose mostly 76.8 µM), without a hit: at the highest dose activity, negative = inhibition, usual class: inhibitors. 410,000 compounds, 0.12% hits. AID 624173; also: potency is read from the fitted curve at half-maximal effect; % is scaled to controls: 0 for no effect and ±100 for the full control effect; nearly all actives have a fitted effect of over 50% in size
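Luminescence from Kinase-Glo Plus, added after a 45-minute room-temperature reaction, served as the end-point read-out. The enzyme and substrate were preincubated with compound before ADP (130 uM final) initiated turnover. Concentration-effect curves came from normalized qHTS data.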
* marks the source's active call; other numbers are inactive results; ? = inconclusive; / = no result given; ! = a repeat was not active. This is one part of a sample in which hits are shown more often than they occur. Unless noted, calls follow the shape of the dose curve; as a rule, active = well fitted curve in the direction sought with a large enough effect; inconclusive = small, poorly fitted or top-dose-only effect, or another doubt; inactive = no such curve, though single readings can be large; an effect the other way counts as inactive or inconclusive.

SMILES | LmPK inhibitor | CHX counter | FBPA Giardia inh | Sm TGR block | Shiga toxin inh | TbPYK inhibitor
COc1ccc(CCNC(=O)CC2SC(N)=NC2=O)cc1OC (centres undefined) | 6% | -2 | -1% | / | 9 | -13%
COc1ccc2cnn(-c3ccc(C)cc3)c(=O)c2c1OC | 6% | 102* | -3% | 6% | 153* | -6%
CC(=O)NC(c1cccs1)c1cc(F)c2cccnc2c1O (centres undefined) | / | / | / | 50µM*! | / | -7%
c1ccc(Nc2ccccn2)nc1 | 2% | 11 | -26% | -4% | -1 | 6%
COc1nc(Nc2ccccc2F)nc(OC)n1 | -6% | 12* | 15% | 10% | 21 | -3%
CCOC(=O)c1sc(NC(=O)c2cc(-c3ccccc3)nc3ccccc23)c(C#N)c1C | 0% | -2 | -9% | -14% | -9 | ?
O=C(Nc1nc(-c2ccc(-c3ccccc3)cc2)cs1)C1=COCCO1 | 3% | 7 | 9% | -14% | 10 | -5%
Cn1cccc1-c1nc2ccc(NC(=O)c3ccc([N+](=O)[O-])cc3)cc2[nH]1 | -1% | -2 | 0% | -2% | -17 | 6%
O=C(/C=C/c1ccco1)Nc1nc(-c2ccc(F)c(F)c2)cs1 | 1% | 18* | 5% | 40µM* | 43 | -1%
Cc1ccnc(NC(=O)CCC2CCCCC2)c1 | -23% | 42* | 0% | 11% | 126* | -5%
c1ccc(-c2csc(NC3=NCCCCC3)n2)cc1 | -2% | 43* | 0% | -8% | 35 | -2%
O=C(Nc1nccs1)c1cccnc1 | -1% | 2 | -5% | -1% | -11 | -4%
CCc1cc(C(=O)N2CCN(c3ccccc3)CC2)no1 | / | / | / | 3% | / | -2%
O=C(Nc1ccc2ccccc2n1)c1ccccc1Br | -16% | 41* | -12% | -2% | 131* | -5%
Cc1ccccc1C(=O)Nc1ccc2c(c1)OCCO2 | -10% | 18* | -1% | 2% | 20 | -14%
COc1cccc([C@@H]2Oc3ccc(OC)cc3C(=O)[C@H]2OC(=O)Nc2ccc(OC(F)F)cc2)c1 | / | / | -2% | / | / | /
CC(=O)N(c1nnc(-c2cccc(C)c2)s1)C1CCCC1 | -1% | 40* | 7% | 10% | / | 4%
